gsp agonist – agonists of gsp mutant (McCune-Albright syndrome) | gsp mutant cells, cAMP HTRF, 30 min | Potency, µM (top dose mostly 76.9 µM), inactives show top-dose activation (cAMP increase), most hits filed as activators | hit rate 0.13% among 340,000; active = well fitted activation curve with a large enough effect; inconclusive = small, poorly fitted or top-dose-only effect, or another doubt; inactive = no such curve, though single readings can be large or run the other way; cell line not stated here;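 also: phosphodiesterase inhibitor Ro 20-1724 added with compounds to block cAMP breakdown; potency is read from the fitted curve at half-maximal effect; nearly all actives have a fitted effect of over 60% in size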
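Cells stably selected in G418 were plated at 2000/well, grown 16-24 hr, then given compounds in DMSO with the PDE inhibitor […] (300 uM solution added) for 30 min at 37C; cAMP was read by HTRF.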
gsp antag – antagonizes gsp, the McCune-Albright syndrome mutation. Potency, µM (top dose mostly 76.9 µM), inactives show at the top dose activity change, negative = inhibition, most hits filed as inhibitors. AID 624288. hit rate 0.4% among 340,000. gsp-mutant cells, cAMP HTRF, 30 min; calls by dose curve; cell line not stated here;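 also: intracellular cAMP measured with PDE inhibitor Ro 20-1724 present during compound exposure; potency is read from the fitted curve at half-maximal effect; % is scaled to controls: 0 for no effect and ±100 for the full control effect; nearly all actives have a fitted effect of over 65% in size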
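HTRF cAMP read-out (cAMP-d2 plus anti-cAMP antibody-K in lysis buffer, 30 min RT). Before lysis, cells are exposed to compounds with […] for 30 min at 37C in DPBS containing Ca/Mg, BSA and Tween 20.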
TRPV1 PAM – enhances activation of the human vanilloid receptor TRPV1; TRPV1-expressing cells, Fluo-8 calcium influx, capsaicin EC20 potentiation; Q8NER1; hit rate 0.02% among 320,000; AID 540277; potentiation, % at 8.33 µM; in the data active = potentiation above about 80%; inconclusive = between about 30% and that limit; also: 0% is about no effect
Target sequence (Q8NER1 whole entry, looked up): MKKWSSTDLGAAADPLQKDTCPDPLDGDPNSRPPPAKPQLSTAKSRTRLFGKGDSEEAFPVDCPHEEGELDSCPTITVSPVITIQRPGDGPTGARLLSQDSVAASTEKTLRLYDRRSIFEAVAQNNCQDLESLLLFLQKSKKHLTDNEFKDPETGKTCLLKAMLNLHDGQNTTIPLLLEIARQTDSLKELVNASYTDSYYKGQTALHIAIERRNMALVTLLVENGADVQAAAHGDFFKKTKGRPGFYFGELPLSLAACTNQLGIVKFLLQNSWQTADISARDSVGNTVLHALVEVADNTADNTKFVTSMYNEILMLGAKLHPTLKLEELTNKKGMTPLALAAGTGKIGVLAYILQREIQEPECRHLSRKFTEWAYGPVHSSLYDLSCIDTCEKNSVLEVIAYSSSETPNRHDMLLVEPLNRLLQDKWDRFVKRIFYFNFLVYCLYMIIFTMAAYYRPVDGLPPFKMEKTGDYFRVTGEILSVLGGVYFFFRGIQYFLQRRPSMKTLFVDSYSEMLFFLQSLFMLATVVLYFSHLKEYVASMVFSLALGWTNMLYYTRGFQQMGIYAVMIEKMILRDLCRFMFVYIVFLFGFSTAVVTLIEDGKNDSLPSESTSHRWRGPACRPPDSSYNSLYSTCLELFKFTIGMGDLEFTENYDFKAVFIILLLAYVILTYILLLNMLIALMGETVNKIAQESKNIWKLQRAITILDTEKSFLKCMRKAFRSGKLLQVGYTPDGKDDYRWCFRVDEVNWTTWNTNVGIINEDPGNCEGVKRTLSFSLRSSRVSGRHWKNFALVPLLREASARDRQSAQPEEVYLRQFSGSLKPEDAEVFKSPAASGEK
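Cells expressing TRPV1 were dye-loaded with Fluo-8 and read kinetically: 10 s baseline, 3 min after compound (agonist portion), then 2 min after EC20 capsaicin (allosteric enhancer portion). Calcium-bound dye fluorescence at 480/520 nm.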
RXFP1 antag – blocks the human relaxin receptor RXFP1. Q9HBX9. HEK293-RXFP1, relaxin-stimulated cAMP HTRF, 30 min; active compounds read low. activity change, negative = inhibition, % at 57.5 µM. hit rate 0.59% among 350,000. AID 1259400;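 active = activity change of -60% or lower, but not beyond a set lower limit; inconclusive = change between -60% and -40%, or beyond the set limit; inactive = change above -40%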; also: % is scaled to controls: 0 for no effect and ±100 for the full control effect
RXFP1 ag – activates the human relaxin receptor RXFP1; HEK293T-RXFP1 cAMP TR-FRET, 30 min; response scale: percent of porcine relaxin response, buffer zero; Potency, µM (titrated, usually from 57.5 µM), without a hit: at the highest dose activation, usual class: activators; hit rate 0.3% among 370,000; AID 2676; active = well fitted activation curve with a large enough effect; inconclusive = small, poorly fitted or top-dose-only effect; also: potency is read from the fitted curve at half-maximal effect; % is scaled to controls: 0 for no effect and ±100 for the full control effect; nearly all actives have a fitted effect of over 60% in size
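HEK293T cells stably expressing RXFP1 were pretreated with the PDE4 inhibitor Ro 20174, exposed to compounds for 30 min at 37C, lysed, and cAMP was read by TR-FRET. Data normalized to buffer (basal) and 29 nM porcine relaxin (100%).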
TRPV1 ag – agonists of human vanilloid receptor 1 (TRPV1); TRPV1-expressing cells, Fluo-8 calcium influx, agonist mode; activation, % at 8.33 µM; hit rate 0.19% among 320,000; AID 540275; in the data active = activation above about 80%; inconclusive = between about 30% and that limit; also: 0% is about no effect
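Cells expressing TRPV1 were dye-loaded with Fluo-8 and read kinetically: 10 s baseline, 3 min after compound (agonist portion), then 2 min after EC20 capsaicin (allosteric enhancer portion). Calcium-bound dye fluorescence at 480/520 nm.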
Starred values were filed as active, the others as inactive; ? = inconclusive; · = no result shown; [ ] = dose if it differs, or a comment. Sampled rows, rich in hits. Any-hit rate of the full collection: about 1.1%.

SMILES	gsp agonist	gsp antag	TRPV1 PAM	RXFP1 antag	RXFP1 ag	TRPV1 ag
CC(C)C(=O)NC(=O)COC(=O)/C=C/c1cccs1	-4%[15.4 µM]	4%	-5	-15	-2%	3
CCc1ccc2oc(C(=O)NCc3ccc(S(N)(=O)=O)cc3)c(C)c2c1	18%	-1%	-11	-120*	17%	?
CC[N+](CC)(CCCCS(=O)(=O)[O-])CCNP1(=O)C=C(c2ccccc2)OC(c2ccccc2)=C1	?	25%	-2	5	16µM*	2
COc1ccc(-c2cc(C(F)(F)F)c(C#N)c(=O)[nH]2)cc1	19%	-31%	24	-27	8%	-1
Fc1ccc(CNc2nc(-c3ccc(Cl)cc3)cc(C(F)(F)F)n2)cc1	·	·	·	·	-1%	·
CCC(C)Sc1cccc(-c2nc3ccc(C)cn3c2NCc2ccccc2)c1 (stereo not given)	·	?	-17	·	13%	-1
Cc1ccccc1C(=O)N1CC/C(=N/OS(=O)(=O)O)c2ccc(Cl)cc21	·	·	·	-15	·	·
CCn1c(C(=O)NCc2ccccc2)cc2sc(Cl)cc21	·	·	·	-28	7%	·
CC(C)CCOc1ccccc1Cn1c(=O)sc2ccccc21	·	·	·	?	-2%	·
COc1ccccc1CCC(=O)OCC(=O)c1c(N)n(CC(C)C)c(=O)n(C)c1=O	-25%	-46%	2	-20	0%	-2
CN(CC(=O)Nc1ccc(F)c(F)c1F)C(=O)C1=NN(c2ccccc2)C(=O)CC1	2%	-12%	-2	-3	-1%	5
N#Cc1c(SCC(=O)Nc2nccs2)sc2c(O)cc(=O)[nH]c12	-2%	9%	-9	-87*	8%	0
COC(=O)[C@H]1C[C@@]2(O)CN(S(=O)(=O)c3ccc(C)cc3)C[C@@]2(OC(=O)NCc2ccco2)C[C@H]1C(=O)OC	-5%	·	·	-4	·	·
Cn1c(=O)c(NCCc2ccccc2)c2c3c(cccc31)C(=O)c1ccccc1-2	?	12%	23	8	14%	92*
CCOc1cc(C(=O)NCC(=O)N2CCC3(CC2)NCCc2[nH]cnc23)cc(OCC)c1OCC	-3%	5%	-6	-119*	0%	2
COc1cc(C(=O)NCCSc2c(C)[nH]c3ccccc23)cc(OC)c1OC	·	·	·	-21	-1%	·
Cn1c(SCc2cccc([N+](=O)[O-])c2)nc2c(c1=O)SCC2	3%	35µM*	1	10	3%	-2
CCOC(=O)CS(=O)(=O)c1nc(-c2ccc(F)cc2)cc(C(F)(F)F)n1	0%	2%[15.4 µM]	9	-80*	0%	3
CC(C)(C)c1ccc2c(c1)OC(C(=O)N/N=C\c1ccccn1)CO2 (stereo not given)	-46%	3%	-54	-61*	-2%	-6
Cc1ncoc1C(=O)NC1CC(C)(C)Cc2c1cnn2-c1ccc(F)cc1 (stereo not given)	1%	2%	2	-3	2%	85*
CN(c1ccccc1)S(=O)(=O)c1nnc(NC(=O)c2cccs2)s1	·	·	·	-6	-2%	·
CCC(Sc1nc2cc3c(cc2c(=O)n1CCCC(=O)NCc1ccc2c(c1)OCO2)OCO3)C(=O)NCCCOC (stereo not given)	·	·	·	-106*	2%	·
CC(C)(C)c1ccc(OCc2ccc(C(=O)NN)o2)cc1	-2%	-2%	1	-3	3%	123*
O=C(CCS(=O)(=O)c1ccc(Cl)cc1)NCCN1C(=O)S/C(=C\c2ccccc2F)C1=O	-2%	50µM*	2	-4	1%	-4
CCOc1ccccc1C(=O)NCC(c1cccs1)S(=O)(=O)c1ccc(F)c(C)c1 (stereo not given)	·	·	·	-6	0%	·
O=C(CCCn1c(=S)[nH]c2cc3c(cc2c1=O)OCO3)N1CCN(c2ccccn2)CC1	-11%	-10%	2	?	-1%	-1
OC1(c2ccc(Cl)c(Cl)c2)C[n+]2ccccc2N1Cc1ccccc1 (stereo not given)	24%[15.4 µM]	11%	4	-69*	0%	13

Screens (PubChem)
